Here are results for 32 compounds from PubChem BioAssay (NCI).

Several values for one entry are separate records, joined by “and”; a condition that tells them apart may be missing. Equal values may be shown once. This is part of a sample that, as a whole, favours compounds with a hit. Of some 83,000 tested, about 20% had one in any assay.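 Single-concentration screen, 48 h exposure, 96-well plates. Endpoint: percent growth. Below 10 = active.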 Activity calls are given as the source filed them.

The subject of one assay is UACC-62 melanoma. Nature of the assay: NCI-60 one-dose screen, 48 h (100 = growth as untreated, 0 = no growth, -100 = all killed). The following applies: 10 µM unless noted.
A further assay relates to TK-10 renal. The assay is described as above. The following applies: 10 µM unless noted.

With `C=CC(COC(=O)C(C)(C)OC(C)=O)c1ccc(OC(=O)C(C)C)c(OC)c1` (centres undefined), the growth in the assay with UACC-62 melanoma was -92.2% [100 µM] (active) and -93.9% [100 µM] (active); in the assay on TK-10 renal, -92.8% [100 µM] (active) and -93% [100 µM] (active).
In the case of `COc1cc([C@H]2OC[C@H]3[C@@H]2CO[C@@H]3c2cc(OC)c3c(c2)OCO3)cc(OC)c1OC`, the growth is 43.3% [100 µM] (inactive) and 24% [100 µM] (inactive) with UACC-62 melanoma; 33.1% [100 µM] (inactive) and 24.9% [100 µM] (inactive) with TK-10 renal.
For the compound `Cc1ccc(/C=N/Nc2cnccn2)s1`, the growth in the assay on UACC-62 melanoma is 58.8% [100 µM] (inactive) and 98.5% [100 µM] (inactive); with TK-10 renal, 116% [100 µM] (inactive) and 93% [100 µM] (inactive).
`COc1ccc(-c2nc3ccccc3c(=S)n2OC(C)=O)cc1`: the growth in the assay with UACC-62 melanoma was -63.4% [25 µM] (active) and -95.7% [25 µM] (active); in the assay with TK-10 renal it was 47% [25 µM] (inactive) and -21.7% [25 µM] (active).
In the case of `O=C1CC(c2ccccc2)NCCCCN2CC(CN1)C(C(O)c1ccccc1)C2=O` (centres undefined), the growth was 72.5% [100 µM] (inactive) and 81.1% [100 µM] (inactive) in the assay with UACC-62 melanoma; 97.8% [100 µM] (inactive) and 88.7% [100 µM] (inactive) in the assay with TK-10 renal.
Consider `COc1ccc(/C=c2\[nH]c3nc(=O)c(N4CCOCC4)c(N)n3c2=O)cc1`, for which the growth in the assay on UACC-62 melanoma is 67.5% [100 µM] (inactive) and 26% [100 µM] (inactive); with TK-10 renal, 72% [100 µM] (inactive) and 6.01% [100 µM] (active).
With `Clc1c(Cl)c(Cl)c2nn(C3CCCO3)nc2c1Cl` (centres undefined), the growth in the assay with UACC-62 melanoma is -16.1% [100 µM] (active) and -100% [100 µM] (active); with TK-10 renal, 24.5% [100 µM] (inactive) and -76.8% [100 µM] (active).
With `O=C1C=CC=C/C1=C1\N=C(c2ccccc2OCC(=O)c2ccc(Br)cc2)SS1`, the growth with UACC-62 melanoma was 48.5% [100 µM] (inactive) and 35.3% [100 µM] (inactive); in the assay on TK-10 renal, 65.8% [100 µM] (inactive) and 57.6% [100 µM] (inactive).
For the compound `CCCCCCSC[C@H](OC(C)=O)[C@@H](OC(C)=O)[C@@H](OC(C)=O)[C@@H](COC(C)=O)OC(C)=O`, the growth was 51.3% [100 µM] (inactive) and 71.8% [100 µM] (inactive) in the assay on UACC-62 melanoma; 95.1% [100 µM] (inactive) and 101% [100 µM] (inactive) in the assay on TK-10 renal.
`O=C1NC(N/N=C\c2ccccc2)=N/C1=C/c1ccc(Cl)cc1`: the growth in the assay with UACC-62 melanoma was -9.96% [100 µM] (active) and 107% [100 µM] (inactive); in the assay on TK-10 renal, -70.8% [100 µM] (active) and 57.9% [100 µM] (inactive).
Consider `C=C(CCC(C(=O)O)C1CCC2(C)C3=C(CCC12C)C1(C)CCC(O)C(C)(C)C1CC3)C(C)C` (centres undefined), for which the growth was -50.9% [100 µM] (active) and -100% [100 µM] (active) in the assay with UACC-62 melanoma; -54.9% [100 µM] (active) and -100% [100 µM] (active) in the assay with TK-10 renal.
As to `COc1ccc(/C=C2/NC(=S)N=C2Cl)cc1`, the growth was 82.8% [100 µM] (inactive) and 23.4% [100 µM] (inactive) in the assay with UACC-62 melanoma; 92.7% [100 µM] (inactive) and -42.1% [100 µM] (active) in the assay on TK-10 renal.
As for `COC(=O)C(=O)C(C(=O)C(=O)Nc1nc2ccc(C)cc2s1)c1nc2ccc([N+](=O)[O-])cc2[nH]c1=O` (centres undefined), the growth with UACC-62 melanoma was 61.1% [100 µM] (inactive) and 52.2% [100 µM] (inactive); in the assay on TK-10 renal, 115% [100 µM] (inactive) and 75.4% [100 µM] (inactive).
Turning to `Cc1ccc(OCC2OC(n3cnc4c(Cl)nc(Cl)nc43)CC2Oc2ccc(C)cc2)cc1` (centres undefined), the growth in the assay with UACC-62 melanoma was -90.8% [100 µM] (active) and -89.2% [100 µM] (active); in the assay on TK-10 renal, 72.8% [100 µM] (inactive) and -96.1% [100 µM] (active).
In the case of `N#Cc1c(N)oc(-c2cccc([N+](=O)[O-])c2)c1C#N`, the growth in the assay with UACC-62 melanoma is -82.9% [100 µM] (active) and -75% [100 µM] (active); with TK-10 renal it was -44.5% [100 µM] (active) and -69.6% [100 µM] (active).
With `CCOC(=O)c1cc(C)nc2c1c(=O)n(-c1ccccc1)c(=O)n2CCCCN1CCN(c2ncccn2)CC1`, the growth in the assay with UACC-62 melanoma is 97.1% [100 µM] (inactive) and 82.3% [100 µM] (inactive); in the assay with TK-10 renal it was 116% [100 µM] (inactive) and 111% [100 µM] (inactive).
In the case of `O=C1NC(N/N=C\c2ccccc2)=N/C1=C/c1ccccc1`, the growth in the assay on UACC-62 melanoma is -53.2% [100 µM] (active) and -100% [100 µM] (active); with TK-10 renal it was -49.7% [100 µM] (active) and -77.5% [100 µM] (active).
For `O=C(O)COc1cc(-c2ccccc2F)nc2cc3c(cc12)OCO3`, the growth in the assay on UACC-62 melanoma is 83.2% [100 µM] (inactive) and 64.8% [100 µM] (inactive); in the assay on TK-10 renal, 113% [100 µM] (inactive) and 102% [100 µM] (inactive).
With `CO/C(N)=C(\C#N)N=Cc1ccc2ccccc2c1`, the growth was -20.4% [100 µM] (active) and 1.77% [100 µM] (active) in the assay on UACC-62 melanoma; 12.8% [100 µM] (inactive) and -44.8% [100 µM] (active) in the assay on TK-10 renal.
For `N#CC1(C#N)C2CCCCC23OC(=N)C1(C#N)C(c1ccco1)O3` (centres undefined), the values for the growth in the assay with UACC-62 melanoma and in the assay with TK-10 renal were -50.9% [100 µM] (active) and -40.6% [100 µM] (active), respectively.
Regarding `CC(=O)C1=C(C)N2C(=NC3=C(CCc4ccccc43)C2c2cccc(Br)c2)S1` (centres undefined), the growth in the assay with UACC-62 melanoma is 52.3% [100 µM] (inactive) and 8.59% [100 µM] (active); in the assay on TK-10 renal, 112% [100 µM] (inactive) and 48.5% [100 µM] (inactive).
On to `CN(C)c1ccc(/C=N/n2c(-c3ccccc3)nc3ccccc3c2=O)cc1`, for which the growth in the assay on UACC-62 melanoma was 47.5% [100 µM] (inactive) and 13.6% [100 µM] (inactive); with TK-10 renal it was 101% [100 µM] (inactive) and 30.4% [100 µM] (inactive).
Regarding `COc1cc(-c2nc(SC)nc3c2CCc2ccccc2-3)cc(OC)c1OC`, the growth in the assay on UACC-62 melanoma is 42.6% [100 µM] (inactive) and 23.7% [100 µM] (inactive); with TK-10 renal it was 41.4% [100 µM] (inactive) and 11% [100 µM] (inactive).
As for `CC(=O)C1=C(C)N2C(=NC3=C(CCc4ccccc43)C2c2ccc(Cl)cc2)S1` (centres undefined), the growth with UACC-62 melanoma is 48.8% [100 µM] (inactive) and 14.3% [100 µM] (inactive); with TK-10 renal, 72.8% [100 µM] (inactive) and 35.4% [100 µM] (inactive).
Turning to `C[N+](C)(CCNC(=O)c1cccc2cc3ccccc3nc12)Cc1ccc([N+](=O)[O-])s1`, the growth was 63.1% [25 µM] (inactive) and 28.9% [25 µM] (inactive) in the assay on UACC-62 melanoma; 72% [25 µM] (inactive) and 30.2% [25 µM] (inactive) with TK-10 renal.
With `CC(C)(C)c1cc(C2COC(=O)COCCOCC(=O)OCCOCCO2)cc(C(C)(C)C)c1O` (centres undefined), the growth with UACC-62 melanoma is 24.1% [100 µM] (inactive) and -65.6% [100 µM] (active); with TK-10 renal it was -69.6% [100 µM] (active) and -100% [100 µM] (active).
As for `C=C1C2CCC3C4(C)CCCC(C)(C(=O)O)C4CCC3(C2)C1OC(=O)/C(C)=C/C` (centres undefined), the growth was -47.9% [100 µM] (active) and 42.1% [100 µM] (inactive) in the assay on UACC-62 melanoma; 27.3% [100 µM] (inactive) and 79.6% [100 µM] (inactive) with TK-10 renal.
On to `C[C@]12CC[C@@H]3c4ccc(OS(N)(=O)=O)cc4CC[C@H]3[C@@H]1CCC2=O`, for which the growth in the assay with UACC-62 melanoma is 9.29% [100 µM] (active) and 48.3% [100 µM] (inactive); in the assay with TK-10 renal, 31.9% [100 µM] (inactive) and 68.9% [100 µM] (inactive).
`COc1ccccc1-c1n[nH]c(-c2ccccc2O)n1`: the growth with UACC-62 melanoma was 62.2% [100 µM] (inactive) and 50.3% [100 µM] (inactive); in the assay with TK-10 renal it was 84.4% [100 µM] (inactive) and 32.7% [100 µM] (inactive).
As for `O=C(CCc1ccc(O)c(O)c1)c1ccc(O)c(O)c1O`, the growth in the assay on UACC-62 melanoma was -41% [100 µM] (active) and -97.2% [100 µM] (active); with TK-10 renal, 74.7% [100 µM] (inactive) and -88% [100 µM] (active).
For the compound `OCc1ccccc1OC1OC(CO)C(O)C(O)C1O` (centres undefined), the growth in the assay on UACC-62 melanoma is 85.4% [100 µM] (inactive) and 95.9% [100 µM] (inactive); in the assay on TK-10 renal it was 97.4% [100 µM] (inactive) and 97.5% [100 µM] (inactive).
Regarding `NC1N=C(c2ccc(Cl)cc2)C2=C(N1)c1ccccc1CC2` (centres undefined), the growth was 36.7% [100 µM] (inactive) and -55.8% [100 µM] (active) in the assay with UACC-62 melanoma; 76.2% [100 µM] (inactive) and -97.6% [100 µM] (active) with TK-10 renal.
